Experimental data taken from PubChem BioAssay AID449 (The Scripps Research Institute Molecular Screening Center, 2006).
Screen size: about 56,000 compounds; about 320 (0.57%) were called active.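 The calls were made as follows: active = activation above a cutoff set at the mean activation of all tested compounds plus 3 SD (cut at about 54% in these data); inactive = the rest, inconclusive results apart.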 The entries come from a sample that favours actives as a whole.

Molecular target: Sphingosine 1-phosphate receptor 1 (Homo sapiens) (UniProt P21453)
Assay: S1P1 agonists and agonism potentiators, primary screen, cell-based, primary and confirmation screens, CRE-bla reporter (AID 449);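 also: forskolin at 4 µM as EC80 and the EC20 agonist is SEW2871; 100% = SEW2871 at its EC100 plus forskolin at EC80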
Details: S1P1 CRE-bla cells, forskolin, beta-lactamase FRET, potentiator mode, at 9.5 µM, stronger effect = higher value, 100% = saturating reference agonist, 0% = basal, S1P1 agonist co-added at EC20, 2 nM
[1] = measured here: confirmation screen, triplicate average

Chain of Sphingosine 1-phosphate receptor 1 (Homo sapiens) (P21453 whole entry, looked up): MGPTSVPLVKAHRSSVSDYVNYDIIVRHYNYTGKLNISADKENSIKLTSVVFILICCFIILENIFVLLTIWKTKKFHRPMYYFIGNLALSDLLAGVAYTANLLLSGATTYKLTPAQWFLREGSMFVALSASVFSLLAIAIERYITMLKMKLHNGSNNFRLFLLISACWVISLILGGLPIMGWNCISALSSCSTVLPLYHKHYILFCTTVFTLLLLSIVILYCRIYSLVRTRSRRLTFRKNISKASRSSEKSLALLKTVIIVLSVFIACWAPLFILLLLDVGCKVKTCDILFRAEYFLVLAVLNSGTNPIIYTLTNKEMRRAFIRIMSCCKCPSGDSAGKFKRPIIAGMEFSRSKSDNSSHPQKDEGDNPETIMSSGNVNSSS

CCNC(=O)N1CCNC(=O)C1CC(=O)Nc1ccc(C(=O)OCC)cc1 (configuration not stated)
activation: -11.5% (inactive)

CN1C(=O)CC(N2CCN(c3ccccn3)CC2)C1=O (configuration not stated)
activation: -14.2% (inactive)

N/C(=N\c1nc2ccccc2o1)NC(=O)C(Cc1ccccc1)N1C(=O)c2ccccc2C1=O (configuration not stated)
activation: -12% (inactive)

Cc1cccn2c(=O)c3cc(C#N)c(=O)n(CCCN4CCOCC4)c3nc12
activation: -29% (inactive)

Cc1cc(OCCN2CCCC2)ccc1C(C)C
activation: -14.6% (inactive)

CCc1ccccc1NC(=O)c1cccs1
activation: -18.1% (inactive)

CN(C)/C=C/c1c(C#N)c(=O)ncn1Cc1ccccc1
activation: -5.6% (inactive)

O=S(=O)(NCc1ccccn1)c1ccc(F)cc1
activation: -21.3% (inactive)

Cc1cc(/C=N/n2cnnc2)c(C)n1-c1cccc(C(=O)O)c1
activation: -16.1% (inactive)

CC(C)(C)NC(=O)C(c1ccco1)N(Cc1ccc2c(c1)OCO2)C(=O)Cn1nnc2ccccc21 (configuration not stated)
activation: 11.2% (inactive)

CCOc1ncccc1C(=O)OCc1cn2cc(Cl)ccc2n1
activation: -55.2% (inactive)

FC(F)(F)c1cc(-c2ccco2)nc(N2CCOCC2)n1
activation: -22.2% (inactive)

COc1ccc(CCNc2ncnc3nc[nH]c23)cc1OC
activation: -11.4% (inactive)

Cn1c(=NC(=O)C2CC2)sc2cc(F)cc(F)c21
activation: 0.7% (inactive)

CC1(C)CC(=O)C(C=NCCC2=CCCCC2)=C(O)C1
activation: -14.2% (inactive)

O=C(c1cccc(C(=O)N2CCN(c3ccc(F)cc3)CC2)c1)N1CCN(c2ccc(F)cc2)CC1
activation: 46% (inactive)

CC(C)Cc1cc(C(=O)NCCc2ccccc2)no1
activation: 20.9% (inactive)

O=C(O)CN(Cc1ccco1)S(=O)(=O)c1ccccc1
activation: -18.7% (inactive)

CCn1c(SCCC(C)C)nnc1-c1c[nH]c2ccccc12
activation: 33% (inactive)

O=c1oc2c(CN3CCCCC3)c(O)ccc2c2c1CCCCC2
activation: -2.6% (inactive)

O=c1c2ccccc2oc2nc3n(c(=O)c12)CCCS3
activation: -24.6% (inactive)

CCOC(=O)C1C(=O)NC(N2CCN(c3ccccc3)CC2)=NC1c1ccco1 (configuration not stated)
activation: -4.8% (inactive)

Cc1nc2ccc(S(=O)(=O)NC(C(=O)N3CCCCCC3)C(C)C)cc2s1 (configuration not stated)
activation: -9.8% (inactive)

O=S(=O)(Nc1ccc2nc(-c3ccco3)[nH]c2c1)c1ccccc1
activation: 5.9% (inactive)

Cc1c2cn[nH]c(=O)c2c(C)n1Cc1ccc(F)cc1
activation: -6.4% (inactive)

CCOC(=O)N1CCN(C(=O)C2CCCN(c3ncnc4c3sc3cccc(F)c34)C2)CC1 (configuration not stated)
activation: -8.7% (inactive)

COc1ccc(CSc2nc(N3CCOCC3)c3c(c2C#N)CC(C)(C)OC3)cc1
activation: -11.9% (inactive)

Cc1cc(N2CCN(Cc3ccc4c(c3)OCO4)CC2)n2ncnc2n1
activation: 3.4% (inactive)

COc1ccc(OC)c2sc(NC(=O)C3COc4ccccc4O3)nc12 (configuration not stated)
activation: -1.3% (inactive)

O=C(OCCO)c1cc(Cl)c(C(=O)OCCO)cc1Cl
activation: -15.8% (inactive)

O=C1CC(c2cccc(Br)c2)C2=C(CCCC2=O)N1 (configuration not stated)
activation: -6.5% (inactive)

CC(NC(=O)c1ccc(Cl)cc1)C(=O)N1CCCCC1 (configuration not stated)
activation: -2% (inactive)

CCCn1c(O)c(CN2CCCC(C)C2)c(C)c(C#N)c1=O (configuration not stated)
activation: 1% (inactive)

CCc1cc(=O)oc2cc(OCC(=O)N3CCCc4ccccc43)ccc12
activation: -15.5% (inactive)

CCSC1(SCC)N=C(N)C2(C#N)C(c3ccccc3)NC(C)=CC12C#N (configuration not stated)
activation: 2.3% (inactive)

Cc1cc(C(=O)N2CCN(c3ccccn3)CC2)c(C)o1
activation: -7.8% (inactive)

CC(C)OC(=O)c1sc2nc3c(cc2c1N)C(=O)CCC3
activation: -1.6% (inactive)

Cn1c(=O)c2c(nc(SCCNS(=O)(=O)c3ccccc3)n2C)n(C)c1=O
activation: -18.9% (inactive)

Cn1c(=O)[nH]c(=O)c2c1nc(CN1CCN(c3ccccc3F)CC1)n2CCc1ccccc1
activation: -6.4% (inactive)

CC1(C)CC(=O)C2=C(C1)NCN(CCCN1CCOCC1)C2
activation: -12.5% (inactive)

CCc1ccc(N(CC)c2ncnc3nc[nH]c23)cc1
activation: 56.5% (active) | activation [1]: 57.4%

Cc1ccc(C2CC(c3cccc(Br)c3)n3nc(N)nc3N2)cc1 (configuration not stated)
activation: -10.7% (inactive)

COc1ccccc1-n1c(CNC(=O)c2ccccc2)nnc1SCC(=O)Nc1nnc(C)s1
activation: -0.9% (inactive)

COC(=O)c1ccc2c(=O)n(CC3CCCO3)c(=S)[nH]c2c1 (configuration not stated)
activation: -12.1% (inactive)

Cc1cc(C)c(S(=O)(=O)NCCCN2CCOCC2)cc1Br
activation: 3.7% (inactive)

Cc1noc(C)c1C(=O)OCC(=O)/C=C1\N(C)c2ccccc2C1(C)C
activation: -18.5% (inactive)

Cc1ccc(Cn2c(NC(=O)c3ccco3)nc3ccccc32)cc1
activation: -7.4% (inactive)

C=C(Br)CN1CCN(CC(=C)Br)CC1
activation: -15.8% (inactive)

O=C(O)c1cccc2c1C(=O)N(C1CCCCC1)C2
activation: -25.1% (inactive)

CCN(Cc1cc2cc(C)ccc2[nH]c1=O)S(=O)(=O)c1ccccc1
activation: 26.9% (inactive)

COc1ccc(OC)c2[nH]c(=O)c(CCNC(=O)C(C)(C)C)cc12
activation: -8.4% (inactive)

COc1ccccc1NC1=NC2(CCCC2)N=C(N)N1
activation: 5.5% (inactive)

Cc1ccc(-c2nc(COC(=O)c3c(C)noc3C)cs2)cc1
activation: 85.3% (active) | activation [1]: 98.2%

O=C(NC1CCN(Cc2ccccc2)CC1)c1ccccc1F
activation: -25.4% (inactive)

COc1ccc(-c2ccc(-c3noc(-c4ccncc4)n3)c(OC)n2)cc1
activation: -6.8% (inactive)

CCCOc1ccc(-c2nc(N)n[nH]2)cc1
activation: 5.2% (inactive)

Cc1cc(C)nc(NC(=O)Nc2ccccc2C(F)(F)F)n1
activation: -24.3% (inactive)

COc1cc(=O)[nH]c(=O)n1C(=O)Cc1ccccc1
activation: -7.8% (inactive)

COc1ccc(N2C(=O)C3CCCN3C2c2cccc(OC)c2)cc1 (configuration not stated)
activation: 5.4% (inactive)

CC1CCCN(Cc2nc3c(c(=O)n(C)c(=O)n3C)n2Cc2cccc3ccccc23)C1 (configuration not stated)
activation: 10.7% (inactive)

CCOc1ccc(NC(=O)CSc2nc3c(c(=O)n2-c2ccccc2OC)SCC3)cc1
activation: -5.9% (inactive)

c1ccc2c(c1)OCC(CNc1ncnc3nc[nH]c13)O2 (configuration not stated)
activation: 23.9% (inactive)

O=C(CCN1C(=O)COc2ccccc21)NCCCN1CCN(c2ccc(F)cc2)CC1
activation: -29.7% (inactive)

CN(C)/C=C1/C(=O)Nc2ccccc21
activation: -14.3% (inactive)

Cc1ccccc1Cn1c(=O)[nH]c2ccccc21
activation: 1% (inactive)

Cc1ccc(-c2nn(-c3ccccc3)cc2CN(Cc2ccccc2)C(=O)CCC(=O)O)o1
activation: -15.4% (inactive)

O=C(Cc1cccs1)N1CCCC(c2nc(-c3ccc(S(=O)(=O)N4CCCC4)cc3)no2)C1 (configuration not stated)
activation: 18.8% (inactive)

O=S(N1CCCCCC1)C12CC3CC(CC(C3)C1)C2 (configuration not stated)
activation: -13.3% (inactive)

CCOC(=O)C1CCCN(C(=O)C2CCN(c3nnc(-n4cccc4)s3)CC2)C1 (configuration not stated)
activation: -27.3% (inactive)

O=C(Nc1ccccc1C(F)(F)F)c1cc(-c2ccc(O)cc2)on1
activation: 89% (active) | activation [1]: 96.3%

Cn1c2c(c(=O)n(C)c1=O)CN(Cc1ccco1)CN2
activation: -5.4% (inactive)

COc1ccc2nc(N3CCCC(O)C3)c(C#N)cc2c1 (configuration not stated)
activation: 16.4% (inactive)

CCOc1cc(/C=N/n2cnnc2)c(Br)cc1O
activation: -9.1% (inactive)

O=C(CCCOc1ccccc1)Nc1cccc(C(=O)O)c1
activation: 2.3% (inactive)

CCOC(=O)N1CCN(C(=O)C2CCN(c3ncnc4c3sc3cccc(F)c34)CC2)CC1
activation: 96.6% (active) | activation [1]: 78.6%

CC(=O)N1CCN(C(=O)c2cccc(S(=O)(=O)Nc3ccc(C)cc3)c2)CC1
activation: -12.2% (inactive)

COc1ccc(OCC(=O)OCC(=O)Nc2ccc(S(=O)(=O)N3CCCCC3)cc2)cc1
activation: -8.9% (inactive)

COC(=O)C(C)n1cnc2c(nnn2-c2cccc(Cl)c2)c1=O (configuration not stated)
activation: -14.1% (inactive)

CCCc1nc(SCC(=O)Nc2ccccc2OC)c2c(=O)n(C)c(=O)n(C)c2n1
activation: -6% (inactive)

Cc1csc(NC(=O)C2CCCN2C(=O)OCC(C)C)n1 (configuration not stated)
activation: 6.7% (inactive)

CC[C@H]1CN2CCc3cc(OC)c(OC)cc3[C@@H]2C[C@@H]1C[C@H]1NCCc2cc(OC)c(OC)cc21
activation: 131% (active) | activation [1]: 101%

COc1ccc(CCNC(=O)CCn2c(=O)oc3ccccc32)cc1OC
activation: -30% (inactive)

COc1ccc(OC)c(C(=O)CSc2nnc(-c3cccs3)o2)c1
activation: -31.3% (inactive)

Fc1ccc2nc(N3CCCCC3)sc2c1
activation: -23.5% (inactive)

COC(=O)c1sc(NC(=O)c2ccc(OC)cc2OC)nc1C
activation: 108% (active) | activation [1]: 94.2%

CCOC(=O)c1sc(/N=C/Nc2nc(C)c(C(=O)OCC)s2)nc1C
activation: 11.8% (inactive)

CCOC(=O)CSC1=C(C#N)C(c2ccco2)C(C(=O)OCc2ccccc2)=C(C)N1 (configuration not stated)
activation: 11.9% (inactive)

COc1ccc(C2/C(=C(/O)c3ccc(OC(C)C)cc3)C(=O)C(=O)N2CCCN2CCOCC2)cc1 (configuration not stated)
activation: 10.9% (inactive)

CC(C)(C)Nc1c(N)c(=O)oc2ccccc12
activation: 9.1% (inactive)

CCOc1ccc2[nH]c(=O)c(CN(CCCO)C(C)=O)cc2c1
activation: 2.1% (inactive)

COc1ccccc1N1CCN(Cc2nnnn2CCc2ccccc2)CC1
activation: -1.7% (inactive)

CCC1(C)N(O)C(C)(C)C(c2ccc(OC)cc2)=[N+]1[O-] (configuration not stated)
activation: -9.9% (inactive)

CCC(C(=O)Nc1ncccn1)(C(F)(F)F)C(F)(F)F
activation: -4.8% (inactive)

CC(C)CCNC(=O)CCNS(=O)(=O)c1ccc(Cl)cc1
activation: 12.2% (inactive)

COC(=O)c1ccc(S(=O)(=O)c2ccc(C(=O)OC)s2)s1
activation: 1.7% (inactive)

N#CCCN1CCN(S(=O)(=O)c2ccc(S(=O)(=O)NC3CCCCC3)cc2)CC1
activation: -9% (inactive)
